# Experimental data published in PubChem BioAssay.
# Some of the results follow. Calls of active or inactive are those of the source. Unless noted, no rule for the calls is given here.
# Experiments:
# [1] = inhibition of Brca1/Bard1 split-luciferase complementation, confirmation, counter-screen for Mdm2/MdmX interaction inhibitor project, luminescence, single concentration (AID 504668); conditions: Brca1/Bard1 bimolecular luciferase complementation counterscreen, at 8 µM, stronger effect = higher value
# [2] = PMA/ionomycin-induced NF-kB reporter inhibitors, Jurkat retest, confirmation, T-cell NF-kB inhibitor project, cell-based, luminescence, single concentration (AID 435020;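 active = inhibition reaching about 45% at 4 µM in either replicate, limit read from the data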;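 also: plate controls were PMA/ionomycin stimulated DMSO wells for no effect and unstimulated DMSO wells for full effect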); conditions: Jurkat NF-kB luciferase, 16 h, at 4 µM, stronger effect = higher value
# [3] = biological target: Tumor necrosis factor receptor superfamily member 10B (Homo sapiens) (UniProt O14763); test: caspase-8 TRAIL sensitization, hit retest, confirmation, cell-based, NB7+caspase-8, with/without TRAIL, luminescence panel (AID 651596; in the data active = activity above about 50%); conditions: NB7 neuroblastoma + caspase-8, TRAIL sensitization, luminescence viability, with TRAIL, mean of runs, at 10 µM, stronger effect = higher value
# [4] = as above; conditions: NB7 neuroblastoma + caspase-8, without TRAIL, luminescence viability, without TRAIL, mean of runs, at 10 µM
# [5] = Apaf-1 inhibitors, single-dose retest, confirmation, biochemical, fluorescence, DEVD-Rh110, 20 µM (AID 504614;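 active = mean inhibition of at least 40% at 20 µM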;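 also: plate controls were DMSO wells for no effect and DEVD-CHO caspase inhibitor control wells for full effect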); conditions: reconstituted apoptosome, caspase-3 DEVD-Rh110 fluorescence; at 20 µM; stronger effect = higher value
# [6] = Rh110 fluorescence interference by putative Apaf-1 inhibitors, confirmation, artefact control for Apaf-1 inhibitor project, biochemical, 20 µM (AID 504615;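 active = signal rise of 40% or more at 20 µM, treated as a fluorescence artifact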); conditions: quenched caspase reaction, at 20 µM, stronger effect = higher value
# [7] = cytotoxicity in PPC-1 cells, confirmation, cytotoxicity control for TRAIL apoptosis potentiator project, cell-based, ATP content luminescence (AID 1447;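 active = reconfirmed compounds whose average cytotoxicity reaches 50% or more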;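 also: 0% = DMSO-treated cells and 100% = wells holding medium but no cells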); conditions: PPC-1 viability, ATPlite luminescence, overnight; at 5 µM; stronger effect = higher value
# [8] = biological target: Sentrin-specific protease 8 (Homo sapiens) (UniProt Q96LD8); test: SENP8 protease inhibitors, retest, confirmation, biochemical, luminescence, single concentration (AID 488912;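 active = mean inhibition across replicates above about 50%, limit read from the data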); conditions: Recombinant SENP8, Z-RLRGG-aminoluciferin luminescence, 60 min; at 12.5 µM; stronger effect = higher value
# [9] = biological target: Sentrin-specific protease 6 (Homo sapiens) (UniProt Q9GZR1); test: SENP6 protease inhibitors, confirmation, biochemical, luminescence, single concentration (AID 488915;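 active = mean inhibition above about 50% in the one-dose retest, limit read from the data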); conditions: recombinant SENP6, Z-RLRGG-aminoluciferin luminescence; at 12.5 µM; stronger effect = higher value
# [10] = biological target: Sentrin-specific protease 7 (Homo sapiens) (UniProt Q9BQF6); test: SENP7 protease inhibitors, retest, confirmation, biochemical, luminescence, single concentration (AID 488917;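 active = mean inhibition above about 50% in the one-dose retest, limit read from the data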); conditions: recombinant SENP7, Z-RLRGG-aminoluciferin luminescence, 40 min; at 12.5 µM; stronger effect = higher value
# Caspase-3 (Homo sapiens) = Caspase-3 (Homo sapiens) (UniProt P42574); test: caspase-3 protease inhibitors, confirmation, selectivity assay for SENP inhibitor project, biochemical, single concentration (AID 488918;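 active = mean inhibition above about 50%, limit read from the data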;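 also: plate controls were enzyme with DMSO for no effect and wells without caspase-3 for full effect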); conditions: purified caspase-3, Z-DEVD-aminoluciferin luminescence, 60 min; at 12.5 µM; stronger effect = higher value
# [11] = luciferase luminescence interference by compounds, confirmation, artefact control for SENP inhibitor project, biochemical, single concentration, SENP8 reaction pre-completed (AID 488919;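 active = mean inhibition above about 50% when retested at one dose, limit read from the data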;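 also: plate controls were DMSO wells with completed reaction for no effect and substrate without enzyme for full effect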); conditions: Pre-incubated SENP8/Z-RLRGG-aminoluciferin, at 12.5 µM, stronger effect = higher value
# [12] = biological target: Protein Mdm4 (Homo sapiens) + E3 ubiquitin-protein ligase Mdm2 (Homo sapiens) (UniProt O15151+Q00987); test: retested Mdm2-MdmX interaction blockers, confirmation, cell-based, luminescence, single concentration, set 2 (AID 504601;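 active = mean inhibition of the luminescence signal across two replicates at or above 26 percent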); conditions: SaOS-2 split-luciferase Mdm2/MdmX complementation, at 8 µM, stronger effect = higher value
# [13] = activators of apoptotic CHOP UPR arm, confirmation, cell-based, CHO-CHOP luciferase reporter, single concentration (AID 463112; in the data active = activation above about 33%;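 also: 0% = DMSO wells and 100% = tunicamycin 10 µg/mL wells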); conditions: CHO-CHOP cells, CHOP-luciferase reporter luminescence; at 10 µM; stronger effect = higher value; percent of tunicamycin response, DMSO as zero
# [14] = HIF-2a reporter inhibitor retest, confirmation, luminescence, 786-0 RCC cells (AID 651580;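 active = mean inhibition across four replicates of at least 40 percent at the single tested concentration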); conditions: HIF-2a luciferase reporter luminescence, overnight, at 18.8 µM, stronger effect = higher value
# [15] = HIF-1a luciferase reporter signal reduction – MiaPaCa-2 cells, single concentration, counter-screen for HIF-2a inhibitor project, confirmation (AID 651589;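 active = mean inhibition of the reporter signal across four replicates at the single tested dose of 50% or more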); conditions: MiaPaCa-2 HIF-1a luciferase reporter, desferoxamine, overnight; at 18.8 µM; stronger effect = higher value
# [16] = biological target: Carboxy-terminal domain RNA polymerase II polypeptide A small phosphatase 1 (Homo sapiens) (UniProt Q9GZU7); test: Scp-1 binding by thermal shift, confirmation, orthogonal assay for Scp-1 inhibitor project, biophysical, differential scanning fluorimetry (AID 540329;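 active = substances whose mean melting-temperature shift, as a percentage of the reference inhibitor's shift, reaches about 5.3%, limit read from the data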;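 also: 0% = Tm of DMSO wells and 100% = Tm with sodium orthovanadate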); conditions: Recombinant SCP1, Sypro Orange thermal shift Tm; at 40 µM; stronger effect = higher value
# PEG-3 [17] = biological target: PEG-3 (UniProt Q6IN02); test: Peg3 promoter luciferase inhibitors, potency, dose response, cell-based, HeLa, CREF/GAPDH counter-screen panel (AID 624167); conditions: HeLa PEG-Prom luciferase reporter, overnight, CREF/GAPDH counter-screens; run 1, dose range 1, at 100 µM (top of the series)
# PEG-3 [18] = biological target: PEG-3 (UniProt Q6IN02); test: as above; conditions: HeLa PEG-Prom luciferase reporter, overnight, CREF/GAPDH counter-screens; run 2, dose range 1, at 100 µM (top of the series)
# [19] = inhibitors of PAF-induced NF-kB signaling, retest, confirmation, cell-based, GFP fluorescence, single concentration (AID 602472; in the data active = inhibition above about 40%;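 also: stimulus PAF is a Pseudomonas aeruginosa filtrate and not platelet activating factor; plate controls were DMSO wells with stimulus for no effect and unstimulated DMSO wells for full effect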); conditions: KKLEB CF airway cells, overnight, at 5 µM, stronger effect = higher value
# Chain of Tumor necrosis factor receptor superfamily member 10B (Homo sapiens) (O14763 whole entry, looked up): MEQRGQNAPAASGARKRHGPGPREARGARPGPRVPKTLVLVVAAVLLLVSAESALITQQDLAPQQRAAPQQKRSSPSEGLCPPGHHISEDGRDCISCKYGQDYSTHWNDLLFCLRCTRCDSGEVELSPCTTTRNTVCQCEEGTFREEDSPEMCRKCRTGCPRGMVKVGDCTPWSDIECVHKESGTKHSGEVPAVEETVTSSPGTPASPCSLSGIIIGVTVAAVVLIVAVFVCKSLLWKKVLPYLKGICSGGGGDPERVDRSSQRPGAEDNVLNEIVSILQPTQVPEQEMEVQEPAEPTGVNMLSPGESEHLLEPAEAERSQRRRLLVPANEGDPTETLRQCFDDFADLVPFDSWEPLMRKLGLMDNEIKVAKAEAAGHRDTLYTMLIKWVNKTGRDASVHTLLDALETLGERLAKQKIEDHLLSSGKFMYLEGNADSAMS
# Chain of PEG-3 (Q6IN02 whole entry, looked up): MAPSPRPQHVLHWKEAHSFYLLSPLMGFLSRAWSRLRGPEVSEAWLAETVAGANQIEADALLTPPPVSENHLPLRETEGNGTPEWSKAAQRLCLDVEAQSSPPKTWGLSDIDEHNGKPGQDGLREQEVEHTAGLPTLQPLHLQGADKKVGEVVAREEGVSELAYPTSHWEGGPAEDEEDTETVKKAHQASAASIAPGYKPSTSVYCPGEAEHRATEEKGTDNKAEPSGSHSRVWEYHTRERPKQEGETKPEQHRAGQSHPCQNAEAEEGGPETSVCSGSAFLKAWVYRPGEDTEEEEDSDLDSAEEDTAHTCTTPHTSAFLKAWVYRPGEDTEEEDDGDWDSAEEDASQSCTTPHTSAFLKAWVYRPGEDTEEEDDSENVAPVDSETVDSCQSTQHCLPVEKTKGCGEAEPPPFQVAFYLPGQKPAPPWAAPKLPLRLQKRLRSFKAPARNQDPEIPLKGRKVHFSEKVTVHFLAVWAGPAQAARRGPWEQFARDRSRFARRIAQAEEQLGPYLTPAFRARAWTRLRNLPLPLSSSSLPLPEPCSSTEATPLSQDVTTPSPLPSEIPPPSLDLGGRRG
# Chain of Protein Mdm4 (Homo sapiens) + E3 ubiquitin-protein ligase Mdm2 (Homo sapiens) (O15151 whole entry, looked up): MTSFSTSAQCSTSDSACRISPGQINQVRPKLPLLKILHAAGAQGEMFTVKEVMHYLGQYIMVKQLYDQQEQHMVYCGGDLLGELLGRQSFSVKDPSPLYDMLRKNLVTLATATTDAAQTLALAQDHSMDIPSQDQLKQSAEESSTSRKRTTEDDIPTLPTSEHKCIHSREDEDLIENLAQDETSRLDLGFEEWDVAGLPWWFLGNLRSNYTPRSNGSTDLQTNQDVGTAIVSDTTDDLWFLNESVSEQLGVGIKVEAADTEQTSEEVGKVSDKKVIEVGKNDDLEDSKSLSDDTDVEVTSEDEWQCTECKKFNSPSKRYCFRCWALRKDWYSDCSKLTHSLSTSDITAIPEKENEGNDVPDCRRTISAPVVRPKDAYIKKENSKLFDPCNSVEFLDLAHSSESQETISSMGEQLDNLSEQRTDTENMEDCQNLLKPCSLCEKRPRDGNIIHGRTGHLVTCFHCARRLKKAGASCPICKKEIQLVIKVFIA
# Chain of Protein Mdm4 (Homo sapiens) + E3 ubiquitin-protein ligase Mdm2 (Homo sapiens) (Q00987 whole entry, looked up): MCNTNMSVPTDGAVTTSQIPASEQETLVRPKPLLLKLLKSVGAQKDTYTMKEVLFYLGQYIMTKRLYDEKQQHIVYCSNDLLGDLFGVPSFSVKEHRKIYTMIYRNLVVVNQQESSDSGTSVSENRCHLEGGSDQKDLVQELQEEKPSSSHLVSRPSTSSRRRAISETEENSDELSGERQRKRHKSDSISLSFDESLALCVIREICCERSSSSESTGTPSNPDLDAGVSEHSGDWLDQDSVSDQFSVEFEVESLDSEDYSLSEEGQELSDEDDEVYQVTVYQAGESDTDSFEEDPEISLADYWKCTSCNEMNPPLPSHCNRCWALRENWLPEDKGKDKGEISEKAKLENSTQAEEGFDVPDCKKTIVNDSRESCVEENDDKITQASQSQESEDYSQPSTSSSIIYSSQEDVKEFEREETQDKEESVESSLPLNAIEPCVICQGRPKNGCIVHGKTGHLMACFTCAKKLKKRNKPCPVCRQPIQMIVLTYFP
# Chain of Sentrin-specific protease 6 (Homo sapiens) (Q9GZR1 628-1112 limits assumed): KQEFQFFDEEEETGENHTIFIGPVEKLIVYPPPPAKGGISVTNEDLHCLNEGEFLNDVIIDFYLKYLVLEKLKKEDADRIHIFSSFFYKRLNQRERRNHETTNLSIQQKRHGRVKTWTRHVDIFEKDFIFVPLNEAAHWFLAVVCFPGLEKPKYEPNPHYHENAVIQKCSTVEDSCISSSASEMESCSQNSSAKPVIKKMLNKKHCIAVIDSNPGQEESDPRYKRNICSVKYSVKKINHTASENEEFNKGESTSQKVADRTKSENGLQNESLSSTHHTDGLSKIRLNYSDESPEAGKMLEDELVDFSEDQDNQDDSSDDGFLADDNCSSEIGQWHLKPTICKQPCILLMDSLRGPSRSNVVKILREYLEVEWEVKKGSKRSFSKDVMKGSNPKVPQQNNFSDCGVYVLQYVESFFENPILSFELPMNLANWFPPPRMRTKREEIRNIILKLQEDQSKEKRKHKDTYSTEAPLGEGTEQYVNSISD
# Chain of Caspase-3 (Homo sapiens) (P42574 28-227 limits assumed): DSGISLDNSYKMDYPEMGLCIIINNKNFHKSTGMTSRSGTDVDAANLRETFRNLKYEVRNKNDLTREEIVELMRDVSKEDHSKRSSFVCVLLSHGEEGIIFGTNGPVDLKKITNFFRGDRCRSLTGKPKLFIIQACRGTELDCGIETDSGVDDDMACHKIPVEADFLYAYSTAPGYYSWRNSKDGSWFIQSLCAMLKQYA
# Chain of Carboxy-terminal domain RNA polymerase II polypeptide A small phosphatase 1 (Homo sapiens) (Q9GZU7 76-261 limits assumed): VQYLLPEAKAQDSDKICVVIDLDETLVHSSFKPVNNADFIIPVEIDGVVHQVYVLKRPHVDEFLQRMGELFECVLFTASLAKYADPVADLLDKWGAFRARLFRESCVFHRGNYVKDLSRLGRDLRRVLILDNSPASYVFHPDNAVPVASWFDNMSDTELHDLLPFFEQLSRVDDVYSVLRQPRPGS
# Chain of Sentrin-specific protease 7 (Homo sapiens) (Q9BQF6 706-1050 limits assumed): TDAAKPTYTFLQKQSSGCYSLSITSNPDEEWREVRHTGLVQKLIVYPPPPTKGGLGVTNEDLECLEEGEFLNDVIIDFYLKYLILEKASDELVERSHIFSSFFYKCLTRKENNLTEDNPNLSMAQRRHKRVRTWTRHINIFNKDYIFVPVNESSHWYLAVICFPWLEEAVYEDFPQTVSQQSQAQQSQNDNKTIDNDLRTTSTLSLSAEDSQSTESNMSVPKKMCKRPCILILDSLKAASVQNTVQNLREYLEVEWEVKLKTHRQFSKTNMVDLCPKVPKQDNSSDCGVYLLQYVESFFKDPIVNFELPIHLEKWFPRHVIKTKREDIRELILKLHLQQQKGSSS
# Chain of Sentrin-specific protease 8 (Homo sapiens) (Q96LD8 whole entry, looked up): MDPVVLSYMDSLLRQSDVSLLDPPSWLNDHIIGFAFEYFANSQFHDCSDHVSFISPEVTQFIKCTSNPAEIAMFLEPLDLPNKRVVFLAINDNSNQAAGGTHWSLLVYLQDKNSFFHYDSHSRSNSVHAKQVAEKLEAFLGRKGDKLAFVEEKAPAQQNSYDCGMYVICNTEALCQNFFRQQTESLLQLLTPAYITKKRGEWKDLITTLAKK
smiles,measurement,setting,value
Fc1ccc(C(OCCN2CCN(CCCc3ccccc3)CC2)c2ccc(F)cc2)cc1,inhibition,[1],30.4% (active)
CCOc1ccc(-c2cc(C)[n+](CCN(CC)CC)c(-c3ccc(OCC)cc3)c2)cc1,inhibition,[2],21.7% (inactive)
same,activity,[3],62.5%
same,activity,[4],59.2%
Cn1c(NN=O)nc2ccccc21,inhibition,[1],35.8% (active)
C[C@@H]1O[C@@H](O[C@H]2C[C@@H](O)[C@]3(CO)[C@H]4[C@H](O)C[C@]5(C)[C@@H](C6COC(=O)C6)CC[C@]5(O)[C@@H]4CC[C@]3(O)C2)[C@H](O)[C@H](O)[C@H]1O (stereo partly drawn),inhibition,[1],26.8% (active)
CCOc1cccc(CNCCc2c(C)[nH]c3ccc(OC(F)(F)F)cc23)c1O,inhibition,[1],29.9% (active)
CCOC(=O)c1c(N)n(Cc2ccccc2)c2nc3ccccc3nc12,inhibition,[5],12.5% (inactive)
same,activation (fluorescence interference),[6],5.83% (inactive)
CCn1nc(-c2ccccc2)nc2c(=O)n(C)c(=O)nc1-2,inhibition,[1],23.3% (active)
COc1cccc(-c2nc3ccc(N4CCN(C)CC4)cc3[nH]2)c1,cytotoxicity,[7],82.3% (active)
same,inhibition,[8],74.8% (active)
same,inhibition,[9],67.2% (active)
same,inhibition,[10],88.2% (active)
same,inhibition,Caspase-3 (Homo sapiens),87% (active)
same,inhibition,[11],25.4% (inactive)
same,activity,[3],90.4%
same,activity,[4],87.8%
N#CC(C#N)=NNc1ccc(-n2ccc(C(F)(F)F)n2)cc1,inhibition,[1],31.2% (active)
C[C@]12CC[C@H]3[C@@H](CC[C@]4(O)C[C@@H](O)CC[C@]34C=O)[C@@]1(O)CC[C@@H]2C1=CC(=O)OC1,inhibition,[1],28% (active)
C[C@]12CC[C@H](O)C[C@H]1CC[C@@H]1C2CC[C@]2(C)[C@@H](C3=CC(=O)OC3)[C@@H](O)C[C@]12O (stereo partly drawn),inhibition,[2],-17.1% (inactive)
Cc1cc(O)c2c(c1)C(=O)C13C(=C2O)C(=O)[C@H]2[C@@H](O)[C@@H]1[C@H]1[C@H](O)[C@@H]3C(=O)C3=C(O)c4c(O)cc(C)cc4C(=O)C312 (stereo partly drawn),inhibition,[1],29.6% (active)
Cc1cc2ccccn2c1C(C[N+](=O)[O-])c1c(F)cccc1Cl (stereo not drawn),inhibition,[2],6.25% (inactive)
same,inhibition,[12],33% (active)
same,inhibition,[1],29.6% (active)
Clc1ccc(C(c2ccc(Cl)cc2)n2cc[n+](CC(OCc3ccc(Cl)cc3Cl)c3ccc(Cl)cc3Cl)c2)cc1 (stereo not drawn),inhibition,[1],28.6% (active)
O=C1NC(=O)N(CCc2ccc(F)cc2)C(=O)/C1=C/C=C/c1ccccc1,activation,[13],90.1% (active)
c1ccc2c(N3CCNCC3)nsc2c1,inhibition,[1],29.6% (active)
CC(C)c1oc(=O)cc2c1[C@@H](O)[C@H]1OC(=O)[C@@]3(C)C[C@@H](O)[C@@H](O)[C@@]2(C)C13 (stereo partly drawn),inhibition,[1],29.6% (active)
CCc1nc2ccccc2c(=O)n1-c1cccc(OC)c1,cytotoxicity,[7],-11.4% (inactive)
C[C@@H]1O[C@@H](O[C@H]2C[C@@H](O)[C@]3(CO)[C@@H]4C(CC[C@]3(O)C2)[C@@]2(O)CC[C@H](C3COC(=O)C3)[C@@]2(C)C[C@H]4O)[C@H](O)[C@H](O)[C@H]1O (stereo partly drawn),inhibition,[1],24.4% (active)
CCCCCCCCCCCCn1ccc(=N)cc1,inhibition,[2],80.3% (active)
same,inhibition,[12],103% (active)
same,inhibition,[5],32% (inactive)
same,activation (fluorescence interference),[6],3.55% (inactive)
same,inhibition,[14],64% (active)
same,inhibition,[15],106% (active)
same,activity,[3],92.9%
same,activity,[4],80%
CNCC(O)c1cc(F)c(OCc2ccccc2)c(OCc2ccccc2)c1F (stereo not drawn),inhibition,[5],12.9% (inactive)
same,activation (fluorescence interference),[6],12.9% (inactive)
O=C(O)CCn1cc(C=C2C(=O)NC(=S)NC2=O)c(-c2cccc(Br)c2)n1,thermal shift relative to vanadate control,[16],-19.9% (inactive)
COc1cccc(C2CC3C(=O)C=CC2N3Cc2ccccc2)c1 (stereo not drawn),inhibition,PEG-3 [17],101%
same,inhibition,PEG-3 [18],100%
COc1cc2c3c(c1OC)Oc1ccc(cc1)C[C@H]1c4c(cc(OC)c(OC)c4Oc4ccc(cc4)C[C@@H]3N(C)CC2)CCN1C,inhibition,[1],35.2% (active)
C[C@]12CC[C@H](O)C[C@H]1CC[C@@H]1[C@@H]2C[C@@H](O)[C@]2(C)[C@@H](C3=CC(=O)OC3)CC[C@]12O,inhibition,[1],34% (active)
same,activity,[3],86.5%
same,activity,[4],85.4%
COc1ccc(-n2nnnc2C(c2cccc3ccccc23)N2CCC(n3c(=O)[nH]c4ccccc43)CC2)cc1 (stereo not drawn),inhibition,[19],14.7% (inactive)
NC(N)=N/N=C/c1ccc(N(c2ccccc2)c2ccccc2)cc1,inhibition,[1],29.9% (active)
same,activity,[3],75.5%
same,activity,[4],97.2%
Cc1cccc(C)c1-n1nnnc1C(c1ccccc1OC(F)(F)F)N1CCC(n2c(=O)[nH]c3ccccc32)CC1 (stereo not drawn),inhibition,PEG-3 [17],49.4%
same,inhibition,PEG-3 [18],42%
O=Cc1cn(Cc2cccc(F)c2)c2ccccc12,inhibition,PEG-3 [17],50.1%
same,inhibition,PEG-3 [18],75.9%
CC[C@@H](O)C[C@H]1CCC[C@@]2(C[C@@H]3OC(=O)/C=C/[C@@](C)(O)[C@@H](O)[C@H](C)[C@@H](O)[C@H](OC4CCC(N(C)C)C(C)O4)[C@@H](O)[C@](C)(O)CCCCC/C=C/[C@@H]4CC(C)(C)O[C@@]4(O)C[C@H](O2)[C@H]3C)O1 (stereo partly drawn),inhibition,PEG-3 [17],98.9%
same,inhibition,PEG-3 [18],98.9%
